# Sampled rows, rich in hits. Any-hit rate of the full collection: about 11%.
# HCV inh: blocks hepatitis C virus | Huh7.5.1 HCVcc-Cre infection, luciferase reporter, 44 h | Potency, µM (top dose mostly 41.8 µM), for inactives: top-dose activity change, negative = inhibition, hits mostly inhibitors | 3.4% of 340,000 active
#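 Luciferase read-out (15 sec integration) after a 15 min room-temperature substrate step quantifies HCVcc-Cre infection. Cells, 1,000 per well, had compound added 4 h post-plating, then virus at ~0.5 moi, and were cultured 44 h.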
# AmpC inh detg: AmpC beta-lactamase inhibition with detergent present; P00811; AmpC hydrolysis of nitrocefin, absorbance 480 nm, 0.01% Triton; Potency, µM (series often up to 114 µM), for inactives: top-dose activity change, negative = inhibition, usual class: inhibitors; 0.041% of 370,000 active;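 further: 0% = no-compound wells and -100% = no-enzyme wells; nearly all actives have a fitted effect of over 25% in size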
# Target sequence (P00811 whole entry, looked up): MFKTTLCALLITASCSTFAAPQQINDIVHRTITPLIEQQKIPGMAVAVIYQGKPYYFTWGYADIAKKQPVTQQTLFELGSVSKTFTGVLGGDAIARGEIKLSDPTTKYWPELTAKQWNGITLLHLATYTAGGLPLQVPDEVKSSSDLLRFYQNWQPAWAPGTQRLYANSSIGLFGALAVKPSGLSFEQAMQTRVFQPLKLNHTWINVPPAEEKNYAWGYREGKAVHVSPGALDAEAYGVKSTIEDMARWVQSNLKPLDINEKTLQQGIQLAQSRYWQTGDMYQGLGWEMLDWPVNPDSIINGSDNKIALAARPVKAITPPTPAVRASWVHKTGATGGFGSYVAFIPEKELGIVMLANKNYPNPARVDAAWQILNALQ
#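 AmpC (5.3 nM in the dispensed reagent) in 20 mM phosphate pH 7.0 with 0.01% (detergent screen) or 0.0001% Triton X-100 was preincubated with compounds for 15 min at room temperature. Nitrocefin was then added from an 800 uM solution, and hydrolysis was followed at 480 nm.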
# AmpC no deterg: AmpC beta-lactamase inhibition without detergent; AID 485341; AmpC nitrocefin hydrolysis, absorbance 480 nm, 0.0001% Triton; P00811; 0.52% of 330,000 active; Potency, µM (highest dose often 57.1 µM), for inactives: at the top dose activity change, negative = inhibition, most hits filed as inhibitors;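 further: plate controls were no compound for no effect and no enzyme for full effect; nearly all actives have a fitted effect of over 20% in size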
#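 20 mM phosphate pH 7.0 + 0.01% (detergent screen) or 0.0001% Triton X-100; 5.3 nM AmpC reagent; cpd preinc 15 min RT; nitrocefin (800 uM stock) to start; A480 q20 s × 4 min; Activity was normalised to no-enzyme and no-compound control wells.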
# Pf growth 48h: P. falciparum growth inhibition at 48 hours (one generation) | P. falciparum luciferase growth in erythrocytes, 48 h | Potency, µM (highest dose often 28.7 µM), without a hit: at the highest dose activity change, negative = inhibition, most hits filed as inhibitors | 5.9% of 310,000 active | AID 504832
#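 Luminescence readout; reporter = integrated firefly luciferase in P. falciparum. RBC culture at 2% hematocrit, 0.1% parasitemia final, 37 C/5% CO2; decreased signal taken as growth inhibition.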
# AMA1-RON2 inh: disrupts binding of P. falciparum AMA1 to RON2. AlphaScreen AMA1-biotinylated RON2 peptide binding. Potency, µM (series often up to 58.2 µM), without a hit: at the top dose activity change, negative = inhibition, actives largely listed as inhibitors. 0.2% of 360,000 active. AID 720542;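 further: 0% = vehicle wells and -100% = peptide control; nearly all actives have a fitted effect of over 45% in size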
#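 AMA1 (3D7) with his tag at 25 nM final met compounds first, then biotinylated RON2 peptide at 25 nM; detection used donor plus acceptor beads, 10 µg/mL apiece, read by AlphaScreen after 30 min at room temperature.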
# Pf growth 96h: P. falciparum growth inhibition at 96 hour, primary screen for plastid delayed-death inhibitors. Potency, µM (doses to about 28.7 µM), for inactives: at the highest dose activity change, negative = inhibition, usual class: inhibitors. P. falciparum luciferase reporter growth, 96 h. AID 504834. 6.9% of 320,000 active
#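 Two-generation exposure (96 h) targets delayed-death phenotype. Reporter parasites carrying integrated firefly luciferase, in red cells at 2% hematocrit and 0.05% parasitemia final, kept at 37 C, 5% CO2; luminescence loss indicates inhibition.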
# Active calls of the source: *; ? = inconclusive; . = no result shown; ! = not active in a repeat; [ ] = dose if it differs, or a comment. The call rests on the fitted dose curve; in most records, active means well fitted curve in the direction sought with a large enough effect; inconclusive means small, poorly fitted or top-dose-only effect, or another doubt; inactive means no such curve, though single readings can be large; an effect the other way counts as inactive or inconclusive. Unless noted, on the % scale 0 is the no-effect control and ±100 the full control effect; potency means the concentration at half of the fitted maximal effect.
SMILES,HCV inh,AmpC inh detg,AmpC no deterg,Pf growth 48h,AMA1-RON2 inh,Pf growth 96h
COc1cccc(-c2nc(-c3ccc(NC(=O)Cc4ccccc4OC)cc3)no2)c1,6.31µM*,3.6%,-37.7%,?,-25.5%,21.7%
Cc1cccc(NC(=S)N/N=C/c2c[nH]c3ccccc23)c1,10µM*,-6.6%,15.8µM*,?,82.0%[11.6 µM],43.9%
Cc1ccccc1Cn1cc(S(=O)(=O)c2ccc(C(C)C)cc2)c(=O)c2cc3c(cc21)OCO3,10µM*,.,.,.,0.0%,.
CCc1ccc2c(c1)c1nnc(NN)nc1n2C,-24.6%,8.8%,14.2%,11.7µM*,71.7%,?
COc1cc(OC)c(NS(=O)(=O)c2ccc3c(c2)NC(=O)CCS3)cc1Cl,.,0.8%,.,.,.,.
COc1cc(/C=N/NC(=O)CCc2ccccc2)ccc1O,0.9%,2.5%,-12.4%,2.6%,-2.7%,91.6%
CCN(CC)S(=O)(=O)c1ccc(C(=O)Nc2cc(C)on2)cc1,-7.9%,0.1%,-11.4%,11.7µM*,25.6%,7.38µM*
COc1ccccc1NS(=O)(=O)c1cc([N+](=O)[O-])ccc1N/N=C/c1sc(N2CCOCC2)nc1-c1ccccc1,11.1%,1.9%,-12.4%,3.29µM*,-3.3%,?
Cc1c(-c2nnc(SCC(=O)Nc3ccc(Cl)cc3)o2)nnn1-c1ccc(F)cc1,.,5.0%,.,.,.,.
COc1ccc(Nc2nc3ccccc3nc2NS(=O)(=O)c2ccc(C)cc2)c(OC)c1,.,9.6%,.,.,.,.
NC(=O)c1cccc2c1C(=O)N(C1CCCCC1)C2,0.8%,-14.5%,-23.8%,5.3%,5.8%,9.28µM*
CCC(=O)Nc1ccc(-c2nnc3c4ccccc4c(C)nn23)cc1,.,20.2%,.,.,.,.
Cc1ccc(CSC2=Nc3ccccc3C3=NC(CC(=O)NCc4ccco4)C(=O)N23)cc1 (centres undefined),?,-11.1%,52.1%,1.31µM*,-21.0%,.
Cc1ccc(S(=O)(=O)c2cn(CC(=O)Nc3ccc4c(c3)OCO4)c3ccc(C)cc3c2=O)cc1,.,-6.6%,.,.,.,.
Cc1cc(C(=O)C(C)OC(=O)c2ccc(NC(=O)CC#N)cc2)c(C)n1-c1ccc(OC(F)F)cc1 (centres undefined),?,11.9%,-29.4%,5.86µM*,27.1%[11.6 µM],?
O=C(c1ccc(Br)o1)N1CCN(c2ccccn2)CC1,-8.5%,-1.1%,4.4%,-27.0%,-2.6%,2.2%
Cc1ccc(-c2nnn(CC(=O)N(CC(=O)NC3CCCC3)c3cnc4ccccc4c3)n2)o1,0.6%,-6.9%,10.6%,?,10.9%,9.28µM*
COc1cccc(NC(=O)CN(C)C(=O)c2ccc(-c3ccc(Cl)cc3)o2)c1,-5.1%,-18.7%,63.2%,1.65µM*,-19.7%,5.86µM*
COc1ccc(CCNC(=O)C2CCN(Cc3nc(-c4ccccc4C)oc3C)CC2)cc1OC,7.94µM*,-6.1%,148.2%,?,-14.7%,15.0%
CCc1ccccc1NC(=O)COC(=O)c1cn(CC)c2nc(C)ccc2c1=O,.,-2.9%,.,.,.,.
Cc1ccc(S(=O)(=O)N(C)C)cc1NC(=O)C1CCCN(C(=O)c2ccc(Cl)cc2)C1 (centres undefined),?,-6.9%,32.3%,7.38µM*,4.7%,4.65µM*
Clc1cccc(N2CCN(c3c4c(nc5nncn35)CCC4)CC2)c1,.,-3.1%,.,.,.,.
C=CCn1c(SCC(=O)NCC2CCCO2)nc2scc(-c3ccccc3)c2c1=O (centres undefined),?,8.6%,113.9%,?,-3.2%,19.4%

# Assay outcomes (PubChem BioAssay)
